Several values for one entry are separate records, joined by “and”; a condition that tells them apart may be missing. Equal values may be shown once. Inconclusive results are not listed. Where a structure was tested more than once in an assay, its records may differ in their call. Activity calls are given as the source filed them. How the source made its calls, unless noted: active means hit-call score of the fitted dose curve at least 0.9, where 1 is the maximum; inconclusive means response in the unintended direction; inactive means score below 0.9.

In test [1] the target is human CYP1A1, CYP1A1 (gene 1543) (UniProt P04798). The test can be described thus: NVS_ADME_hCYP1A1: NovaScreen (NVS) CYP450-related Enzyme Activity (ADME) Assay for human CYP1A1 (AID 2283100). The essentials: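 Inhibition of recombinant CYP1A1 turnover was assessed fluorometrically in a biochemical format 1 h after compound exposure. Testing began at 10 uM in duplicate and progressed to concentration series reaching 20 uM, with on-plate positive and negative controls.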

Test [2] deals with human CYP2B6, CYP2B6 (gene 1555) (UniProt P20813). The test can be described thus: NVS_ADME_hCYP2B6: NovaScreen (NVS) CYP450-related Enzyme Activity (ADME) Assay for human CYP2B6 (AID 2283101). The method, boiled down:
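Fluorescence-based enzyme activity of recombinant human CYP2B6, measured 1 h post-dose against acetonitrile vehicle baseline. Screened at a single concentration of 10 uM in duplicate before concentration-response follow-up.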

The target in test [3] is human CYP2C9, CYP2C9 (gene 1559) (UniProt P11712). The test can be described thus: NVS_ADME_hCYP2C9: NovaScreen (NVS) CYP450-related Enzyme Activity (ADME) Assay for human CYP2C9 (AID 2283108). The essentials: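 Recombinant human CYP2C9 expressed in SF9 cells, fluorogenic substrate, fluorescence read 0.75 h after dosing. Chemicals first run in duplicate at 10 uM, with actives followed in concentration series; loss of signal versus acetonitrile baseline.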

For test [4], the target named is rat CYP2A1, Cyp2a1 (gene 24894) (UniProt P11711). The test can be described thus: NVS_ADME_rCYP2A1: NovaScreen (NVS) CYP450-related Enzyme Activity (ADME) Assay for rat CYP2A1 (AID 2283114; active means hit-call score of the fitted dose curve at least 0.9, where 1 is the maximum; inactive means score below 0.9). The method, boiled down:
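Cell-free fluorescence enzyme-activity read on recombinant rat CYP2A1, taken 0.75 h post-dosing. Compounds were screened in duplicate at 10 uM, then hits tested in concentration series (max 20 uM); inhibition scored relative to acetonitrile baseline.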

The target in test [5] is rat CYP2A2, Cyp2a2 (gene 24895) (UniProt P15149). The experiment in a line: NVS_ADME_rCYP2A2: NovaScreen (NVS) CYP450-related Enzyme Activity (ADME) Assay for rat CYP2A2 (AID 2283116). The essentials: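 Compounds first tested in duplicate at 10 uM, then in singleton concentration series up to 20 uM when over threshold. Activity of the recombinant enzyme read by fluorescence at 0.2 h, normalised to acetonitrile vehicle.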

In test [6] the target is rat CYP2C11, Cyp2c11 (gene 29277) (UniProt P08683). The test can be described thus: NVS_ADME_rCYP2C11: NovaScreen (NVS) CYP450-related Enzyme Activity (ADME) Assay for rat CYP2C11 (AID 2283118). The essentials:
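Screened first at 10 uM in duplicate, hits followed by concentration-response. Recombinant rat enzyme activity monitored by fluorescence 0.33 h post-dosing, normalised to acetonitrile negative control.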

In test [7] the target is rat CYP2C13, Cyp2c13 (gene 171521) (UniProt P20814). The test can be described thus: NVS_ADME_rCYP2C13: NovaScreen (NVS) CYP450-related Enzyme Activity (ADME) Assay for rat CYP2C13 (AID 2283121). The essentials: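 Inhibition is read as decreased fluorescent product formation, referenced to acetonitrile vehicle. Cell-free recombinant rat Cyp2c13 reaction ran 0.75 hour; compounds first at 10 uM in duplicate, then concentration series for actives.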

Test [8] addresses rat CYP3A2, Cyp3a2 (gene 266682) (UniProt P05183). The test can be described thus: NVS_ADME_rCYP3A2: NovaScreen (NVS) CYP450-related Enzyme Activity (ADME) Assay for rat CYP3A2 (AID 2283128). The essentials:
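Fluorescence readout of extracted rat CYP3A2 activity 0.5 h post-dose, acetonitrile as negative control. Single-point testing in duplicate at 10 uM, followed by concentration series to a 20 uM maximum for actives.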

The target of test [9] is Cytochrome P450 2C19 (Homo sapiens) (UniProt P33261). The experiment in a line: NVS_ADME_hCYP2C19: NovaScreen (NVS) CYP450-related Enzyme Activity (ADME) Assay for human CYP2C19 (AID 2283113).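 On AC50: potency for inhibition seen as loss of fluorescent signal.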 The essentials:
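Biochemical CYP2C19 inhibition screen: insect-cell recombinant protein plus fluorescent substrate, 1 h, fluorescence intensity. Acetonitrile defined baseline activity. Single 10 uM concentration in duplicate, with concentration-response follow-up for actives.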

Test [10] addresses human AKT serine/threonine Kinase 1 (AKT1), AKT1 (gene 207) (UniProt P31749). The experiment in a line: NVS_ENZ_hAKT1: NovaScreen (NVS) Enzymatic Assay for human AKT serine/threonine Kinase 1 (AKT1) (AID 2283138). The essentials:
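Fluorescence and mobility-shift readout of kinase activity, taken 1 h post-dosing in a cell-free format with recombinant protein. Primary screen at 25 uM in duplicate; hits (e.g. 30% inhibition) retested in concentration series topping at 50 uM.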

Test [11] addresses Cytochrome P450 3A4 (Homo sapiens) (UniProt P08684). The test can be described thus: NVS_ADME_hCYP3A4: NovaScreen (NVS) CYP450-related Enzyme Activity (ADME) Assay for human CYP3A4 (AID 2283110). The method, boiled down:
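Recombinant CYP3A4 from insect cells, fluorescence enzyme read-out, 0.33 h after chemical addition. Acetonitrile = negative control/baseline. Primary HTS: 10 uM in duplicate; actives re-tested in concentration series.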

Test [12] addresses human CYP2D6, CYP2D6 (gene 1565) (UniProt P10635). The experiment in a line: NVS_ADME_hCYP2D6: NovaScreen (NVS) CYP450-related Enzyme Activity (ADME) Assay for human CYP2D6 (AID 2283107). The essentials: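 Biochemical fluorescence assay, insect-cell-derived enzyme. Read at 1 h; inhibition taken from loss of signal against acetonitrile. Screened at 10 uM in duplicate, with concentration series for actives.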

For test [13], the system named is rat CYP2C6, gene 293989. The test can be described thus: NVS_ADME_rCYP2C6: NovaScreen (NVS) CYP450-related Enzyme Activity (ADME) Assay for rat CYP2C6 (AID 2283120). The essentials: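 Compounds first tested in duplicate at 10 uM, hits (e.g. 30% inhibition) re-run in singleton dose series to a 20 uM top concentration. Enzyme activity of recombinant rat CYP2C6 measured via fluorescent substrate turnover after 1 h; acetonitrile baseline.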

Test [14] addresses rat CYP2D2, Cyp2d26 (gene 25053) (UniProt P10634). The experiment in a line: NVS_ADME_rCYP2D2: NovaScreen (NVS) CYP450-related Enzyme Activity (ADME) Assay for rat CYP2D2 (AID 2283124). The method, boiled down: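 Single-concentration duplicate testing at 10 uM, followed by concentration-response (top 20 uM) for chemicals passing threshold. Enzyme activity of the recombinant rat isoform measured by fluorescence after 0.75 h, acetonitrile as baseline.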

In test [15] the target is human AKT serine/threonine Kinase 2 (AKT2), AKT2 (gene 208) (UniProt P31751). The experiment in a line: NVS_ENZ_hAKT2: NovaScreen (NVS) Enzymatic Assay for human AKT serine/threonine Kinase 2 (AKT2) (AID 2283141). The essentials: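 Cell-free fluorescence/electrophoretic mobility shift readout of recombinant human AKT2 activity, 1 h after chemical dosing. Duplicate primary screen at 25 uM, then singleton concentration-response up to 50 uM; loss of signal versus DMSO baseline.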

Test [16] has as its target human Beta-secretase (BACE), BACE1 (gene 23621) (UniProt P56817). The test can be described thus: NVS_ENZ_hBACE: NovaScreen (NVS) Enzymatic Assay for human Beta-secretase (BACE) (AID 2283140).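 Further: hits are inhibitors that reduce fluorescent substrate signal versus DMSO.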 The method, boiled down: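 SF9-expressed enzyme, cell-free; fluorescent substrate readout after 1 h. Screened at 25 uM single concentration, duplicate; hits retested in concentration series. Activity relative to DMSO baseline, loss-of-signal.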

human CYP1A1, CYP1A1 (gene 1543), sequence (P04798 whole entry, looked up): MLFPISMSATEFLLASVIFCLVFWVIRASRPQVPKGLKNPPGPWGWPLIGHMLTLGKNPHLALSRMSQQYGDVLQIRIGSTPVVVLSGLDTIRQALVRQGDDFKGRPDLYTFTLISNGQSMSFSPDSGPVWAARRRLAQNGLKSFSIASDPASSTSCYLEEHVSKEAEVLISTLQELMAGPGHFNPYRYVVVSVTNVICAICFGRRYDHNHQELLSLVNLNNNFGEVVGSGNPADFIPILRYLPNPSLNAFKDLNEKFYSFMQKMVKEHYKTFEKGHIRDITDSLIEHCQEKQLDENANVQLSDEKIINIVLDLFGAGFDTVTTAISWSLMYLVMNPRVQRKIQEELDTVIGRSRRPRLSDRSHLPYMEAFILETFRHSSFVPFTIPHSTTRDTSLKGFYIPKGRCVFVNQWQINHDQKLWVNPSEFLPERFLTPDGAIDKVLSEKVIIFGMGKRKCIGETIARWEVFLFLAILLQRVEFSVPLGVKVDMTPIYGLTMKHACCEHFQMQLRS
rat CYP2C11, Cyp2c11 (gene 29277), sequence (P08683 whole entry, looked up): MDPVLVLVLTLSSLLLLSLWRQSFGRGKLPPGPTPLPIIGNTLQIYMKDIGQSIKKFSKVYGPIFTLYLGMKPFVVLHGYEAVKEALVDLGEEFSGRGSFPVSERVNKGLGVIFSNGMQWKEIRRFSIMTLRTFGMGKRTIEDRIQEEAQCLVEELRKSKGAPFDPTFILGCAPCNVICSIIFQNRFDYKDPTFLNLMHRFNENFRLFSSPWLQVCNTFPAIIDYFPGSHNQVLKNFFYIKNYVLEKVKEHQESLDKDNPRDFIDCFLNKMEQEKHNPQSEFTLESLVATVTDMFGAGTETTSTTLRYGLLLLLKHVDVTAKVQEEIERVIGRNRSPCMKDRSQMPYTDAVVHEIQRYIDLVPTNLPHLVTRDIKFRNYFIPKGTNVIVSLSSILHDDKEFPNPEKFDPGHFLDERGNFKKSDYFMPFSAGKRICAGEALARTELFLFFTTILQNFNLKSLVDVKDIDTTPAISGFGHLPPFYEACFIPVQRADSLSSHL
rat CYP2A1, Cyp2a1 (gene 24894), sequence (P11711 whole entry, looked up): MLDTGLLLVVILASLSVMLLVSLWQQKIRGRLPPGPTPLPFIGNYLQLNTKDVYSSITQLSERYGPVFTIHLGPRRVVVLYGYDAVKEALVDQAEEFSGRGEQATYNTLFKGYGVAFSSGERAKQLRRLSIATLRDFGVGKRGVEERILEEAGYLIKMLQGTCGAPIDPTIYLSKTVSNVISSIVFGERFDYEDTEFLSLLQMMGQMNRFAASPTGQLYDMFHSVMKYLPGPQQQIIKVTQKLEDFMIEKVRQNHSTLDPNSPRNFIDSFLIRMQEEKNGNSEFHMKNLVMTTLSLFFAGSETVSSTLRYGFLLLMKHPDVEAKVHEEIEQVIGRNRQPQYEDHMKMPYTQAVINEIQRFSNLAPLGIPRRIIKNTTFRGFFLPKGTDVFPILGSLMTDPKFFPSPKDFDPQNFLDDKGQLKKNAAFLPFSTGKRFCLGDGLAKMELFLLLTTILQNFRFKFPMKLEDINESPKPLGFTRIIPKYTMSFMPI
rat CYP2C13, Cyp2c13 (gene 171521), sequence (P20814 whole entry, looked up): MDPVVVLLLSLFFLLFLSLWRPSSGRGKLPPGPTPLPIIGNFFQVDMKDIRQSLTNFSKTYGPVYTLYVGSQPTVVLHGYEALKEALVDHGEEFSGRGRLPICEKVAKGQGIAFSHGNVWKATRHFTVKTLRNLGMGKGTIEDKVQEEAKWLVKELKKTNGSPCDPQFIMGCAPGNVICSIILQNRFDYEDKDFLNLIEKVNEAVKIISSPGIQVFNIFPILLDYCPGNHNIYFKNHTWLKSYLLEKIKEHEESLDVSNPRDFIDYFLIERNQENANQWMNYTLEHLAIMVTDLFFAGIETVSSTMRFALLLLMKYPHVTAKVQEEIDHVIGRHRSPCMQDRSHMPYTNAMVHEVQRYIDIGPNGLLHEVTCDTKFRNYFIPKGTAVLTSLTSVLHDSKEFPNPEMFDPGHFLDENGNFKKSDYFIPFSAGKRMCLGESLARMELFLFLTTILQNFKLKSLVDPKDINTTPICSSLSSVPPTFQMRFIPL
rat CYP2A2, Cyp2a2 (gene 24895), sequence (P15149 whole entry, looked up): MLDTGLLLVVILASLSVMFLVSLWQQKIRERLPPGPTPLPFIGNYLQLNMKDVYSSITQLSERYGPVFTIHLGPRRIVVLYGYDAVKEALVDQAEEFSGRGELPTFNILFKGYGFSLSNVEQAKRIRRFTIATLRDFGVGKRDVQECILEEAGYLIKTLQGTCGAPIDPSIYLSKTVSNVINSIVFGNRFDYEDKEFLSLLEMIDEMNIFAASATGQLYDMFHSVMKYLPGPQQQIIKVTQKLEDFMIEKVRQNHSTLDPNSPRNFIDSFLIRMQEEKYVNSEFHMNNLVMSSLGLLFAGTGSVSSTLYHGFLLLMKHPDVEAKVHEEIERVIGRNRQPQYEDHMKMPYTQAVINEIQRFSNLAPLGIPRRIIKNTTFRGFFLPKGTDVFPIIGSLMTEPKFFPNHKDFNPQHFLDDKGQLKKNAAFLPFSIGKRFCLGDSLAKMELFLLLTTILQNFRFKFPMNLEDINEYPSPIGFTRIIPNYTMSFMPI
human CYP2B6, CYP2B6 (gene 1555), sequence (P20813 whole entry, looked up): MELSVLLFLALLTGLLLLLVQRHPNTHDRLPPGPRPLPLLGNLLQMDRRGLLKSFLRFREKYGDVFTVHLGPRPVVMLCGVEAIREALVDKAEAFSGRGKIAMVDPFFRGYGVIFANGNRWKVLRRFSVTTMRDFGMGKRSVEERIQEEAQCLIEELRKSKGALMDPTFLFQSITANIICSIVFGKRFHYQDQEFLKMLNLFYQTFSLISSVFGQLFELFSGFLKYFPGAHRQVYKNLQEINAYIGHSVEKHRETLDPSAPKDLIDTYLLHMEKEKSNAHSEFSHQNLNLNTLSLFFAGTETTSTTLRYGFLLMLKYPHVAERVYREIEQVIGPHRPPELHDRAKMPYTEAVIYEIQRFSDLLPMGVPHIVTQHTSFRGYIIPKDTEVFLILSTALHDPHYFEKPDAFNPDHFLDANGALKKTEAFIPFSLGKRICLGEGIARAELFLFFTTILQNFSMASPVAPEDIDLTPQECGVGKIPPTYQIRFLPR
human CYP2C9, CYP2C9 (gene 1559), sequence (P11712 whole entry, looked up): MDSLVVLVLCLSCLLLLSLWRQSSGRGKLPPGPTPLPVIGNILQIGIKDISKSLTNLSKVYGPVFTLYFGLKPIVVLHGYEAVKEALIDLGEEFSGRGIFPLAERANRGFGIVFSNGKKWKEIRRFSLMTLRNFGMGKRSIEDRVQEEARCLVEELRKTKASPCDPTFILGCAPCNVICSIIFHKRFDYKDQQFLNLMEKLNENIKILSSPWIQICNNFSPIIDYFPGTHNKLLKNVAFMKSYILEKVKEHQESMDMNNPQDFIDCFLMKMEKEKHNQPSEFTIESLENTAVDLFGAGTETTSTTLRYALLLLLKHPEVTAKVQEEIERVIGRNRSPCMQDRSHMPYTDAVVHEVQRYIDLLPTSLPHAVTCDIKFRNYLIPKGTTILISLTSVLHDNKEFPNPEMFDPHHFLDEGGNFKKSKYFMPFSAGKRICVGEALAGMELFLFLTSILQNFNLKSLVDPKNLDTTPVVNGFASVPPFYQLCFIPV
rat CYP3A2, Cyp3a2 (gene 266682), sequence (P05183 whole entry, looked up): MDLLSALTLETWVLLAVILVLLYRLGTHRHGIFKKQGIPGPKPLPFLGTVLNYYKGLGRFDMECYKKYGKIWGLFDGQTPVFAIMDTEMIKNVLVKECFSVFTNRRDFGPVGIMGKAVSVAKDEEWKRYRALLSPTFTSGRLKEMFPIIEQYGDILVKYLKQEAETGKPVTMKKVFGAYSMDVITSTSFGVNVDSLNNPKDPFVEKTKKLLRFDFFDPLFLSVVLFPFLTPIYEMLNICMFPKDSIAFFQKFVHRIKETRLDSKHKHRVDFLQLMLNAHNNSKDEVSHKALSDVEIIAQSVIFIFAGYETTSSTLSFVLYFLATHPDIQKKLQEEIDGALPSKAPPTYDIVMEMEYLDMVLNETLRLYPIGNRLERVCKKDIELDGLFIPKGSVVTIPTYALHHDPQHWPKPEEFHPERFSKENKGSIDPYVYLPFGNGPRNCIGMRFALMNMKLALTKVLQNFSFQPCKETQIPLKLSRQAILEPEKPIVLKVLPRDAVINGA
human CYP2D6, CYP2D6 (gene 1565), sequence (P10635 whole entry, looked up): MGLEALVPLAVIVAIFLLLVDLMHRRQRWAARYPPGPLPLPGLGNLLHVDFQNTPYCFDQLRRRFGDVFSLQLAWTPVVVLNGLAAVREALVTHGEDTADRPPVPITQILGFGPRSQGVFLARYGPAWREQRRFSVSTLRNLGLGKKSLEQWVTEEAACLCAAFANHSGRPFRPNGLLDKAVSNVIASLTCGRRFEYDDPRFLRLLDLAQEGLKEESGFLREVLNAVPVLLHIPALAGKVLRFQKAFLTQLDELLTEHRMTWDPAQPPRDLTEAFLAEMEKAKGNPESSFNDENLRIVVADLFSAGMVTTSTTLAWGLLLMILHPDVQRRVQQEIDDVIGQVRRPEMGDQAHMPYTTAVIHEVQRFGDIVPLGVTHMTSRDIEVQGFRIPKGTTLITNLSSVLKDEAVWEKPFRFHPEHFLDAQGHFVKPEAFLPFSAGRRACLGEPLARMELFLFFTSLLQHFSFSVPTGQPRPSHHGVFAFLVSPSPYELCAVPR
human AKT serine/threonine Kinase 1 (AKT1), AKT1 (gene 207), sequence (P31749 whole entry, looked up): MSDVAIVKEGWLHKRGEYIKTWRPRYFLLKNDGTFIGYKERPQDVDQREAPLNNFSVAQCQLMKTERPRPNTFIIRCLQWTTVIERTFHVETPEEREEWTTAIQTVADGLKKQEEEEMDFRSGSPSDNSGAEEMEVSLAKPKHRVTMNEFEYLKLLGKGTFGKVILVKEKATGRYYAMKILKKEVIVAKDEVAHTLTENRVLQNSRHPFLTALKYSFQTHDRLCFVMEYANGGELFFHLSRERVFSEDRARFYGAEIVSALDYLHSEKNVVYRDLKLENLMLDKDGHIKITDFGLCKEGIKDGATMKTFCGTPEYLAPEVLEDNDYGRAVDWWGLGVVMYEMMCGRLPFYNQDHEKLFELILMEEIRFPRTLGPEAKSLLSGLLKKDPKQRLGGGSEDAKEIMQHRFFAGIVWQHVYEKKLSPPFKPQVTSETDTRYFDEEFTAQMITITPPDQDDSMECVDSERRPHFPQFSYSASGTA

Regarding `CC(C)(c1ccc(O)cc1)c1ccc(O)cc1`, the AC50 (in general, the midpoint of the concentration-response curve, whichever way the signal moves) in test [1] was 5.22 µM (active); in test [2], 12.1 µM (active); in test [3], 5.49 µM (active) [middle of 4 runs]; in test [4], 4.1 µM (active) [middle of 4 runs]; in test [5], 2.98 µM (active) [middle of 4 runs]; in [6], 1.16 µM (active) [middle of 4 runs]. The AC50 is 4.5 µM (active) [middle of 4 runs] in test [7] and 8.05 µM (active) in [8]. The outcome in [1] and in test [2] was inactive.

For the compound `CC(C)CCCCCCc1ccc(O)cc1`, the AC50 in [1] is 10.7 µM (active); in test [9] it was 2.75 µM (active). The compound was classed as inactive in test [10].

With `CC(=O)[C@H]1CC[C@H]2[C@@H]3CCC4=CC(=O)CC[C@]4(C)[C@H]3CC[C@]12C`, the AC50 in [3] was 7.34 µM (active); in test [11], 5.46 µM (active) and 2.77 µM (active); in test [9] it was 2.46 µM (active) and 4.48 µM (active) and 6.21 µM (active); in test [5], 3.07 µM (active) and 7.82 µM (active) and 6.94 µM (active); in [6], 3.08 µM (active) and 6.76 µM (active). The result in test [3] was inactive.

Regarding `CCCCOCCOCCOCc1cc2c(cc1CCC)OCO2`, the AC50 was 5.97 µM (active) in [1]; 10 µM (active) in [2]; 3.87 µM (active) in [12]; 4.31 µM (active) in test [3]; 1.73 µM (active) in test [9]; 7.57 µM (active) in test [6]. Further, the AC50 in [13] was 6.42 µM (active); in [8], 4.85 µM (active). Besides, the compound was classed as inactive in test [4] and in [14].

Regarding `CSC(=O)c1cccc2nnsc12`, the AC50 in test [12] was 3.55 µM (active); in test [9], 3.95 µM (active); in [8], 1.79 µM (active).

For the compound `OB(O)O`, in test [15], the call was inactive.

In the case of `CN(C)C(=O)Nc1ccc(Cl)c(Cl)c1`, the half-maximal activity concentration (AC50) in test [4] was 316 nM (active). Moreover, the compound was called inactive in [10].

Take `CC(=O)S[C@@H]1CC2=CC(=O)CC[C@]2(C)[C@H]2CC[C@@]3(C)[C@@H](CC[C@@]34CCC(=O)O4)[C@H]12`: the AC50 in test [9] was 6.12 µM (active).

Take `CCNc1nc(N)nc(Cl)n1`: the compound was called inactive in test [5].

As for `CCCCOC(=O)C(C)Oc1ccc(Oc2ccc(C(F)(F)F)cn2)cc1` (stereo unspecified), the compound was classed as inactive in [9]. The AC50 in [5] was 1.17 µM (active); in [16], 25 µM (active).

Take `CCCOC(=O)c1ccc(C(=O)OCCC)nc1`: in test [9], the AC50 was 6.74 µM (active).

Source of the values: PubChem BioAssay (EPA / NIEHS).
